Results from PubChem BioAssay.
Several values for one entry are separate records, joined by “and”; a condition that tells them apart may be missing. Identical values can stand only once. Activity calls are given as the source filed them.

Tests used:
[1] = small molecules captured by biotinylated probe aFSTL3 – biochemical, small-molecule microarray, fluorescence 635/667, stem cell growth factor project, primary screen (AID 1064); conditions: higher = more signal;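 further: measures binding of the biotinylated anti-FSTL3 antibody to printed compounds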
[2] = binders from COS7 lysate, DM2A8 probe, primary screen, torsin A project, cell lysate, small-molecule microarray, fluorescence 635/667 (AID 1065); conditions: higher = more signal, COS7 lysate expressing mutant human TOR1A
[3] = small molecules captured by biotinylated probe aFGF2 – biochemical, small-molecule microarray, fluorescence 635/667, stem cell growth factor project, primary screen (AID 1067); conditions: higher = more signal;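 further: measures binding of biotinylated aFGF2 protein to printed compounds on slides; z-score merges feature fluorescence and signal-to-noise across triplicate slides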
[4] = small molecules captured by biotinylated probe aFGF10 – biochemical, small-molecule microarray, fluorescence 635/667, stem cell growth factor project, primary screen (AID 1071); conditions: higher = more signal;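 further: score merges 667 nm spot intensity and signal to noise from triplicate slides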
[5] = molecular target: Neurogenic locus notch homolog protein 2 (Homo sapiens) (UniProt Q04721); assay: small molecules binding Notch2 protein – biochemical, small-molecule microarray, 635 nm fluorescence, stem cell growth factors, primary screen (AID 1073); conditions: higher = more signal
[6] = molecular target: Pro-neuregulin-1, membrane-bound isoform (Homo sapiens) (UniProt Q02297); assay: small molecules binding neuregulin-1 protein – biochemical, small-molecule microarray, fluorescence 635/667, psychiatric disease protein project, primary screen (AID 1075); conditions: NRG1 binding, 635 nm fluorescence, higher = more signal;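 further: score combines 667 nm spot fluorescence with signal to noise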
[7] = system: Neuregulin-1 EGF-like domain; assay: small molecules binding NRG1 EGF domain – biochemical, small-molecule microarray, 635 nm fluorescence, primary screen (AID 1081); conditions: higher = more signal;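 further: binding of the protein to compounds printed on small-molecule microarray slides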
[8] = FRG1 expression reporter modulators in myotubes – cell-based, C2C12 myotubes, firefly/Renilla luciferase, luminescence, FRG1 inhibition for FSHD, primary screen (AID 1084); conditions: FRG1 promoter luciferase, higher = more signal, called active from +8 up or from −8 down
[9] = small molecules captured by biotinylated probe aFST – biochemical, small-molecule microarray, fluorescence 635/667, stem cell growth factor project, primary screen (AID 1086); conditions: higher = more signal;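 further: score merges 667 nm fluorescence with signal-to-noise of each printed compound spot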
[10] = binders of probe aHhip on microarray, primary screen, stem cell growth factor project, biochemical, small-molecule microarray, fluorescence 635/667 (AID 1087); conditions: higher = more signal;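 further: score merges spot fluorescence at 667nm with spot signal to noise ratio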

Chain of Pro-neuregulin-1, membrane-bound isoform (Homo sapiens) (Q02297 whole entry, looked up, the tested form may be a part, canonical isoform): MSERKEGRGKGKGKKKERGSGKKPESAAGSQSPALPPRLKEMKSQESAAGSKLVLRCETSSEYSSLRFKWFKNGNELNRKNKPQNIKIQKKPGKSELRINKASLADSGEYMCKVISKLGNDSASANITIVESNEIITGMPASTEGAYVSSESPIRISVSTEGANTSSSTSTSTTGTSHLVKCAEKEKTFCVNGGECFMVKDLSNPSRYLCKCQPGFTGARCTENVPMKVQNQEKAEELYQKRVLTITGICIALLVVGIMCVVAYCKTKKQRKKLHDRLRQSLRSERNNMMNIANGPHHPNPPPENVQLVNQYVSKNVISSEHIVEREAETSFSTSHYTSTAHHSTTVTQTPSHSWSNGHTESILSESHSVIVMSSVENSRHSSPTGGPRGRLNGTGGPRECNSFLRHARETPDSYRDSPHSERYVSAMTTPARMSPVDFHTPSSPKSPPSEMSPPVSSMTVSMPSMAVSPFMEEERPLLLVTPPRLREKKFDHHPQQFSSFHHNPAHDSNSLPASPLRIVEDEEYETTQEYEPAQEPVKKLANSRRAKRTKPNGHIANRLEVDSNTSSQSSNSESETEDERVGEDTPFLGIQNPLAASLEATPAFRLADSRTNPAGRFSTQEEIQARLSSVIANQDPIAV
Chain of Neurogenic locus notch homolog protein 2 (Homo sapiens) (Q04721 whole entry, looked up, canonical isoform): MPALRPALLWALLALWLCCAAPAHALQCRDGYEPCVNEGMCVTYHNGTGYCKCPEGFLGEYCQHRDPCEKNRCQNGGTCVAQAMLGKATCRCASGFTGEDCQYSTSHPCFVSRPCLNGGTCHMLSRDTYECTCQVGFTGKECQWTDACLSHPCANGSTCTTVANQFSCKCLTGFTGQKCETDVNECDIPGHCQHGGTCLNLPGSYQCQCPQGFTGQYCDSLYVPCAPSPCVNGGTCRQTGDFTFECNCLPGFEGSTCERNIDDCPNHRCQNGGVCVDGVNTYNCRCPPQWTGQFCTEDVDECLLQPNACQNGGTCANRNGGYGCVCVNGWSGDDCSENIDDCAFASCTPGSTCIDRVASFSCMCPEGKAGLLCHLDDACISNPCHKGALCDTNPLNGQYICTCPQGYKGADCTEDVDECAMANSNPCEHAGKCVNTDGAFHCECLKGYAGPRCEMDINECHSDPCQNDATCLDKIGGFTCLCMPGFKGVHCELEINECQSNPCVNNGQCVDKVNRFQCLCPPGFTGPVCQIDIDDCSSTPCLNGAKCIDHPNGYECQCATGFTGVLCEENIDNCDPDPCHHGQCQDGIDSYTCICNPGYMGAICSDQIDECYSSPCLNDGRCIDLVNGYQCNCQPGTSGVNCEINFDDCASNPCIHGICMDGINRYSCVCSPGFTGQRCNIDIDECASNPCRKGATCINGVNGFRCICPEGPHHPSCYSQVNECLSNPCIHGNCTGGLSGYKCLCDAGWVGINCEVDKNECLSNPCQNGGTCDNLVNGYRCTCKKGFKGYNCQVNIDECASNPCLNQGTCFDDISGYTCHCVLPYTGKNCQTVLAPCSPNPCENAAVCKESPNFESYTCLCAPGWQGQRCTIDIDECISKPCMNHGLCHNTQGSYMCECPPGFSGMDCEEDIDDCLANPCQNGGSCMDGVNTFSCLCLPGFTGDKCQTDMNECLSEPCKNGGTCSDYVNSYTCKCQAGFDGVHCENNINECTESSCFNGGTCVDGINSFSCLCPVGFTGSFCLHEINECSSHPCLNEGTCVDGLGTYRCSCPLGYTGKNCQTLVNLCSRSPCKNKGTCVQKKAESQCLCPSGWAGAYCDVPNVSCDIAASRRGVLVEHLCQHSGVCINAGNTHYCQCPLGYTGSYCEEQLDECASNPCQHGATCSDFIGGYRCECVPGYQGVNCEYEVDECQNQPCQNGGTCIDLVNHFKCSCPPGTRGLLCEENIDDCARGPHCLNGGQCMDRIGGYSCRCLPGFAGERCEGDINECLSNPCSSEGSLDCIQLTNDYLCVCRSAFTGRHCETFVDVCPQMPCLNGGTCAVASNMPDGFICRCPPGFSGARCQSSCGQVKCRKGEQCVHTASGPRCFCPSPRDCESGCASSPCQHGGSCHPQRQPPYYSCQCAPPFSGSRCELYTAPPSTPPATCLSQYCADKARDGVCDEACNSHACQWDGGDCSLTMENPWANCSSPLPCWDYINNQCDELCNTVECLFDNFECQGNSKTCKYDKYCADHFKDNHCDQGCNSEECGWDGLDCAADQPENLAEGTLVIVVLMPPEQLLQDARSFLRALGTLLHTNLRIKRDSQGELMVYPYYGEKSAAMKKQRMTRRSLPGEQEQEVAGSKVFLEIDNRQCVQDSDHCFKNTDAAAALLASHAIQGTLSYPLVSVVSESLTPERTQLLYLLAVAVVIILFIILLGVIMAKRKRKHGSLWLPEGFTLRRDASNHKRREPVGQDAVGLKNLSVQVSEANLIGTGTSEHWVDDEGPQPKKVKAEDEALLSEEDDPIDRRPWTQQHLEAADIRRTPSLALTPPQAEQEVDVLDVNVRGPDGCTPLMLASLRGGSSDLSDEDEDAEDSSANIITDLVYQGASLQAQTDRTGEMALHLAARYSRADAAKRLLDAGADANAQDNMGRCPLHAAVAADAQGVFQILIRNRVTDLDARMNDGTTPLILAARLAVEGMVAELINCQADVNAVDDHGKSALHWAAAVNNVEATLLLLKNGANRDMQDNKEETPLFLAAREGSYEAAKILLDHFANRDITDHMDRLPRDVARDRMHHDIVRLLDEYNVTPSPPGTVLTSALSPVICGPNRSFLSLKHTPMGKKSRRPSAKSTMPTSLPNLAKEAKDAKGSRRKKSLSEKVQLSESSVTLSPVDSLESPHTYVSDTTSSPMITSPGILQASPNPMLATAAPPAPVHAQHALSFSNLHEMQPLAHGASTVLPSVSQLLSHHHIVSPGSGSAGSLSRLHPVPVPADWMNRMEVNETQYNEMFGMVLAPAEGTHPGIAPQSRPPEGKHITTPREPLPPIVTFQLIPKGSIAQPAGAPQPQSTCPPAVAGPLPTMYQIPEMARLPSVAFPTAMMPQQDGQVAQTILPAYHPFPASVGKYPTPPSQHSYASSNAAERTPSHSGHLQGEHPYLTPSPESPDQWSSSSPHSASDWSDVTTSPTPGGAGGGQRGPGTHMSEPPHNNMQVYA

SMILES | composite z-score [1] | composite z-score [2] | composite z-score [3] | composite z-score [4] | composite z-score [5] | composite z-score [6] | composite z-score [7] | z-score [8] | composite z-score [9] | composite z-score [10]
C=C[C@@H](OC)[C@H](O)c1ccc(OCCO)cc1 | -0.145 and 0.184 | -0.492 and -1.23 | -0.206 and -0.178 | -0.976 and -0.915 | -1.07 and -1.57 | -0.748 and -0.394 | -0.0048 and 0.0968 | 1.74 (inactive) and 0.386 (inactive) | -0.984 and -1.26 | -0.236 and -0.196
CCOC(=O)C[C@H]1[C@H](OC(=O)c2ccccc2-c2ccccc2)[C@@H](NC(=O)Cc2ccc(OC)cc2)c2cc(OCCCO)ccc2N1C(=O)c1ccc2ccccc2n1 | -0.21 and 0.27 | 0.266 and 0.395 | -0.0781 and 0.16 | 0.27 and 0.319 | 0.305 and 0.361 | 0.147 and 0.653 | -0.529 and 0.0101 | -0.0725 (inactive) and 0.266 (inactive) | 0.442 and 0.575 | -0.0645 and -0.0672
CN1C(=O)C2CC=C([C@H]3Oc4ccccc4S(=O)(=O)N4CCC[C@@H]34)CC2C1=O (stereo not given in full) | -0.203 and -0.0284 | 0.157 and 0.0061 | -0.133 and -0.149 | 0.0694 and -0.0366 | -1.05 and -0.369 | 0.75 and -0.641 | 0.151 and -0.561 | 0.74 (inactive) and 1.05 (inactive) | -0.311 and -0.365 | -0.0645 and -0.123
C=CCN(C(=O)C1N(c2ccc(CCO)cc2)C(=O)C2C(C(=O)O)C3C=CC21O3)c1ccc(OC)cc1 (stereo not given) | 0.0619 and 0.336 | -0.767 and -0.885 | -0.226 and -0.276 | -0.19 and -1.02 | -0.903 and -1.23 | -0.0224 and -1.32 | 0.939 and -0.115 | 4.82 (inactive) and -0.639 (inactive) | -0.477 and -1.4 | -0.132 and -0.236
C=CCN(CCCCC)C(=O)C1N(c2ccc(CCO)cc2)C(=O)C2C(C(=O)O)C3C=CC21O3 (stereo not given) | -0.152 and 0.561 | -0.875 and -0.415 | -0.154 and -0.179 | -0.808 and -0.367 | -2.12 and -2.03 | -0.638 and -0.72 | -0.465 and -0.307 | 1.51 (inactive) and 1.3 (inactive) | -0.623 and -0.681 | -0.4 and -0.175
CCCC[C@@H]1CN2[C@H](c3ccc(Br)cc3)[C@@H](C)CC[C@H]2C(=O)O1 | -0.419 and -0.254 | -0.309 and 0.41 | -0.129 and -0.103 | -0.0574 and -0.132 | -0.118 and -0.134 | 0.0412 and -0.139 | -0.246 and -0.605 | -1.09 (inactive) and 0.204 (inactive) | -0.0739 and -0.0224 | 0.0264 and -0.0237
C=C[C@H](C)[C@@H](O)c1ccc(OCCO)cc1 | 0.535 and 0.672 | -0.549 and -0.859 | -0.215 and -0.188 | -0.907 and -0.473 | -1.9 and -0.991 | -0.612 and 0.783 | -0.0529 and 0.395 | 1.94 (inactive) and 2.3 (inactive) | -0.552 and -0.723 | -0.204 and -0.0393
CO[C@H]1COC(=O)CC=C[C@H](C)[C@H](OC)COC(=O)[C@@H](C)COC(=O)CC=C[C@@H]1C | -0.62 and -0.66 | 0.767 and 1.26 | -0.14 and -0.143 | -0.0016 and 0.149 | -0.178 and 0.182 | -0.73 and -0.518 | -0.104 and 0.0825 | -0.407 (inactive) and -1.3 (inactive) | -0.0446 and -0.0435 | -0.261 and -0.0645
C=CCN(CCCC)C(=O)C1N(CCCCCCO)C(=O)C2C(C(=O)O)C3C=CC21O3 (stereo not given) | 1.42 and 1.34 | -0.0373 and -0.98 | -0.153 and -0.112 | -0.0134 and -0.092 | -2.57 and -2.12 | -0.506 and 0.0117 | 0.796 and 1.46 | 0.591 (inactive) and 0.91 (inactive) | -1.41 and -0.957 | -0.383 and -0.204
C=C[C@H](OC)[C@@H](O)c1ccc(O)c(F)c1 | 1.25 and 1.29 | -0.903 and -2.05 | -0.116 and -0.247 | -0.458 and -0.0501 | -2.17 and -1.38 | -0.527 and -1.01 | -0.0988 and 0.736 | 0.537 (inactive) and -0.0808 (inactive) | -1.08 and -1.54 | -0.213 and -0.314
C=CCN(CCCC)C(=O)C(c1cccs1)N(C(=O)/C=C\C(=O)O)c1c(Cl)cccc1CO (stereo not given) | 1.46 and 0.323 | -1.19 and -0.707 | -0.288 and -0.203 | -1.27 and -1.8 | -1.97 and -1.39 | -1.26 and -0.533 | -0.751 and 0.176 | -0.165 (inactive) and -0.332 (inactive) | -1.94 and -0.684 | 0.679 and -0.409
CCOC(=O)NN=C1C[C@@H](O)[C@@H](O)[C@@H]2[C@@H]3C(=O)N(Cc4ccc5c(c4)OCO5)C(=O)[C@@H]3CC[C@@H]12 | -0.441 | 0.16 | -0.121 | 0.505 | 0.34 | 0.416 | 0.858 | -0.544 (inactive) | 0.16 | 0.007
CC(CO)N1C(=O)[C@@H]2C3C(=O)OCCC=C[C@H]3OC23C=CCN(CCN2CCOCC2)C(=O)[C@@H]13 (stereo not given in full) | -0.316 and 0.246 | -1.28 and 0.759 | -0.166 and -0.085 | -0.376 and -0.591 | -0.0931 and 0.0406 | -0.256 and 1.91 | 0.678 and 0.666 | 0.12 (inactive) and 0.497 (inactive) | 0.106 and 0.0417 | -0.399 and -0.119
C=CCN(CCCC)C(=O)C1N(c2ccc(CCO)cc2)C(=O)C2C(C(=O)O)C3C=CC21O3 (stereo not given) | 0.508 and 1.27 | -1.1 and -1.66 | -0.156 and -0.061 | -0.883 and 0.807 | -1.32 and -0.91 | -1.32 and -0.402 | -0.493 and 0.201 | -0.267 (inactive) and 1.68 (inactive) | -0.951 and -1.03 | -0.48 and -0.137
COc1ccc(COC(=O)NN=C2C[C@@H](O)[C@@H](O)[C@@H]3[C@@H]4C(=O)N(C(C)(C)C)C(=O)[C@@H]4CC[C@H]23)cc1 | -0.494 | 0.602 | -0.0439 | 0.799 | 0.29 | 1.46 | 1.13 | -1.03 (inactive) | 0.0715 | -0.13
COC(=O)C1=C(C)N(Cc2ccccc2)[C@]23O[C@](C(=O)OC)(C(=O)N2[C@@H]1c1ccccc1)[C@@H](c1ccccc1)[C@@H]3C(=O)c1ccccc1 | -0.139 and -0.413 | 0.458 and -0.235 | -0.0716 and -0.0931 | 0.236 and 0.391 | 0.789 and 0.499 | 0.489 and -0.621 | 0.428 and 0.602 | -0.0163 (inactive) and 0.21 (inactive) | 0.398 and 0.155 | -0.132 and -0.226
